# Data: the supplement of paper PMC6555819
# Assays:
# Assay in all cases: PBM binding z-score (relative to random genomic background probes); higher = stronger binding; sequences stand for … in GC…GCGATTGACAGCGTAGAATGAAGG
# [1] = test system: FXR:RXRa (NR concentration 270 nM, RXRa partner concentration 90 nM)
# Procedure, shortened: (§1)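 Custom Agilent 4×180K protein-binding microarrays carried double-stranded probes, each with a 34-nt variable region. These regions held direct-repeat seeds, single-nucleotide variants, half-site ablations and random human genomic background sequences. Ligand-free nuclear receptor dimers were incubated on the arrays for 1 h, antibodies against each partner (one per run) detected binding, and scanned fluorescence was regression-normalized. Binding z-scores take the random background probes as reference.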
# [2] = test system: LXRa:RXRa (NR concentration 270 nM, RXRa partner concentration 90 nM)
# Procedure, shortened: as §1
# [3] = test system: LXRa homodimer (NR concentration 270 nM)
# Procedure, shortened: as §1
# [4] = test system: LXRb:RXRa (NR concentration 270 nM, RXRa partner concentration 90 nM)
# Procedure, shortened: as §1
# [5] = test system: LXRb homodimer (NR concentration 270 nM)
# Procedure, shortened: as §1
# [6] = test system: PPARa:RXRa (NR concentration 270 nM, RXRa partner concentration 90 nM)
# Procedure, shortened: as §1
# [7] = test system: PPARg:RXRa (NR concentration 180 nM, RXRa partner concentration 90 nM)
# Procedure, shortened: as §1
# [8] = test system: PPARg:RXRa 270nM:90nM, anti-RXR (NR concentration 270 nM, RXRa partner concentration 90 nM)
# Procedure, shortened: as §1
# [9] = test system: PPARg:RXRa 30nM:10nM, anti-RXR (NR concentration 30 nM, RXRa partner concentration 10 nM)
# Procedure, shortened: as §1
# [10] = test system: PPARg:RXRa 90nM:30nM, anti-RXR (NR concentration 90 nM, RXRa partner concentration 30 nM)
# Procedure, shortened: as §1
# [11] = test system: PPARg:RXRa DBDmut IVT, anti-RXR (DBD mutation: RXRa K156A/R161A, NR concentration 270 nM, RXRa partner concentration 90 nM)
# Procedure, shortened: as §1
# [12] = test system: PPARg:RXRa IVT, anti-PPARg (NR concentration 270 nM, RXRa partner concentration 90 nM)
# Procedure, shortened: as §1
# [13] = test system: PPARg DBDmut:RXRa IVT, anti-PPARg (DBD mutation: PPARg1 K132A/R137A, NR concentration 270 nM, RXRa partner concentration 90 nM)
# Procedure, shortened: as §1
# [14] = test system: PPARg DBDmut IVT, anti-PPARg (DBD mutation: PPARg1 K132A/R137A, NR concentration 270 nM)
# Procedure, shortened: as §1
# [15] = test system: PPARg homodimer (NR concentration 180 nM)
# Procedure, shortened: as §1
# [16] = test system: PXR:RXRa (NR concentration 270 nM, RXRa partner concentration 90 nM)
# Procedure, shortened: as §1
# [17] = test system: PXR homodimer (NR concentration 270 nM)
# Procedure, shortened: as §1
# [18] = test system: RARa:RXR (NR concentration 270 nM, RXRa partner concentration 90 nM)
# Procedure, shortened: as §1
# [19] = test system: RARa homodimer (NR concentration 270 nM)
# Procedure, shortened: as §1
# [20] = test system: RARb:RXRa (NR concentration 270 nM, RXRa partner concentration 90 nM)
# Procedure, shortened: as §1
Sequence,PBM binding z-score [1],PBM binding z-score [2],PBM binding z-score [3],PBM binding z-score [4],PBM binding z-score [5],PBM binding z-score [6],PBM binding z-score [7],PBM binding z-score [8],PBM binding z-score [9],PBM binding z-score [10],PBM binding z-score [11],PBM binding z-score [12],PBM binding z-score [13],PBM binding z-score [14],PBM binding z-score [15],PBM binding z-score [16],PBM binding z-score [17],PBM binding z-score [18],PBM binding z-score [19],PBM binding z-score [20]
ATATGTAGGTTATCGGGCCATTCAGTTTGCGCAT,0.607,1.03,0.565,0.95,0.458,3.22,5.22,4.45,1.98,3.76,7.31,6.82,2.32,3.56,1.89,0.605,1.06,0.558,1.09,1.08
AATCAAAGTTCACTAGGTAACGTAAGATTCAGCT,4.99,5.49,4.91,3.21,1.43,4.48,5.39,4.91,2.47,3.92,2.41,4.17,1.22,1.64,2.31,3.75,2,2.5,1.15,4.72
ACTAGCAGGCCACGTTTGGGTCACTCAAACAAAG,0.331,0.116,-0.479,0.601,-0.41,1.42,0.444,0.355,-0.448,-0.155,1.75,1.88,-0.646,-0.408,0.639,0.56,-0.664,1.3,-0.197,1.58
ACTGACGGGTCAACGAGGTTATAGCACGCGTATA,5.56,4.16,0.67,3.43,0.166,5.03,3.34,3.77,0.997,2.17,0.94,2.54,0.338,0.241,1.88,4.39,2.3,4.36,0.626,3.87
ATATGTAGGGTAAGGGTCATTCAGGTTGGTTCGC,4.75,4.47,2.94,4.47,3.06,6.52,11.9,10.3,11.2,12,6.71,7.53,5.99,4.1,6.25,5.47,4.86,5.19,3.71,3.53
ACTATTAGTGGACTTAGGGCAACCGATACGACGC,0.086,-0.113,-0.0613,-0.278,0.0908,-0.455,0.923,0.348,0.284,0.211,0.261,0.425,0.622,0.53,-0.531,-0.184,0.307,-0.1,0.447,0.196
TGTCAAAGTCCAAAGGTAACGTAAGTATCCACAC,-0.0292,0.605,-0.413,0.55,-0.353,1.61,2.27,2.93,1.07,2.43,-0.118,1.79,0.417,1.16,0.272,0.511,-0.0654,0.938,0.285,1.93
ATGTGTAGGTTAAGGGTCATTCAGGTTGGTTCGC,5.28,4.85,3.49,4.71,2.56,5.72,9.4,8.54,9.74,9.9,3.87,5.47,1.46,1.87,4.52,5.44,4.53,6.37,3.77,3.91
ATATGTAGGTTAGCTGGGGTCATTAAGACTAGGC,4.6,5.39,2.55,4.58,1.38,5.13,5.69,4.89,2.49,4.2,7.01,6.64,3.24,2.7,2.8,5.91,3.46,5.15,1.22,3
ATCTCTAGGTAAAGATAGTTCCGTGAATGCAAAT,0.0722,-0.0482,0.14,-0.171,0.352,0.22,0.326,0.273,0.172,0.366,1.2,1.52,1.55,0.949,0.486,-0.0332,0.339,0.23,0.96,-0.0284
GCGACTGGGGCATCGGCAGGTTACCATAACTTAA,0.0165,-0.138,-0.214,0.589,-0.797,1.06,0.979,1.1,-0.324,0.563,3.7,3.26,-0.659,-0.662,0.364,0.0639,-0.275,0.387,-0.205,0.954
CGTCAAAGTTCAAGGGAACGTAACAGAAAGCAGC,6.3,5.44,2.42,3.12,0.895,4.42,3.85,4.64,1.76,3.48,0.445,1.36,0.481,1.2,2.69,3.89,2.32,3.09,1.28,5.11
CTAACTAGGTCAAGAGGTCAAAGTCCGCTTCCCG,6.96,6.46,6.71,5.78,2.03,6.55,10.3,8.4,7.88,8.64,8.74,8.7,3.27,2.76,5.39,6.07,2.21,7.15,1.67,5.5
TCTAGTTGGTCAAAGGTCACACTCTCGAAATGCG,5.93,5.66,3.78,5.32,1.9,6.47,11.1,9.87,10.5,10.6,3.65,6.05,1.12,1.37,5.48,5.85,1.74,7.41,3.43,4.92
TAGCCTAGGTCACGCGGGCCAGTATAGTGTCGGC,5.13,3.81,0.104,2.03,-0.215,4.31,4.11,4.02,0.903,3.02,2.95,4.27,-0.0213,0.00762,1.6,1.84,-0.691,3.32,-0.183,4.33
AGAAAGAGGGCACGCTGAGTTGATAGCAGAGTAG,1.1,1.24,-0.317,0.624,-0.685,2.59,1.83,1.95,0.315,1.09,3.25,3.07,0.171,-0.413,0.723,1.85,-0.108,1.27,-0.166,2.74
AGATTGAGGTTATTAAGATCAGGGAATTGCGGTC,1.61,1.28,0.39,1.32,0.271,2.42,1.08,1.65,0.461,1.17,2.3,2.34,0.654,0.969,1.25,1.32,0.669,1.33,0.972,1.41
CTCGAAAGGTCGGTTGACGTGAGTATACGGATAA,1.71,1.46,0.0257,1.44,0.0927,2.2,0.565,0.822,0.194,0.528,0.129,0.68,0.821,0.0479,0.644,1.01,-0.25,1.5,-0.0456,2.91
TCGAGTAGGTTAGCAATGGGGCATTCAGCTTTCT,-0.119,0.188,-0.715,0.235,-0.623,0.539,-0.248,0.643,1.08,1.09,2.43,1.46,-0.902,-1.37,-0.285,-0.264,-0.747,-0.123,-0.474,0.542
CCTAGCAGGCCAATCTGGCTCACTCAAGGCTTGA,-0.716,-0.911,-0.459,-0.999,-0.737,-0.434,-0.54,-0.642,-0.916,-1.12,1.35,0.117,-2.07,-1.06,-0.294,-0.913,-1.16,-0.795,-0.522,-0.16
CAAACTAGGTCTCAGAGGTCAAAGTCCGTGCGTA,4.78,5.2,5.13,4.97,1.8,5.18,4.67,5.17,2.69,4.41,5.55,5.54,0.45,0.559,2.98,5.51,2.93,5.67,1.38,3.88
TCTGCGAGGTCAGTTGGTCAGCTAACGAGCTGCC,4.64,3.16,0.00554,2.69,1.26,3.99,2.69,3.5,1.59,2.61,1.99,3.25,2.02,0.235,1,2.88,0.146,2.68,-0.6,4.51
GGAACGAGGGCATTCGAGTTGATTGCATGGCGAT,0.926,1.7,-0.316,0.105,-0.391,1.4,0.653,0.598,-0.244,0.242,2.85,2.45,0.178,-0.205,-0.105,3.88,1.55,1.03,-0.634,1.84
CCTCGGAGGACAACAGGAGGTCGGAGCTGCCAGA,-0.0236,-0.0275,-0.149,-0.236,-0.893,0.19,-0.122,-0.445,-0.792,-1.05,-0.0819,-0.232,-0.343,-1.52,-0.189,0.00803,-0.239,0.109,0.111,1.55
TAGCCTAGGTGATTCAGGGGCCAGTATAGAAAGC,-0.423,-0.634,-0.348,-0.094,-0.239,0.0128,0.0919,-0.199,-0.433,0.0704,0.201,0.666,-0.281,0.314,-0.16,-0.295,-0.446,0.184,-0.571,0.516
TCTATTAGTTGAAGGGCAATCGACGAGTCCGTTT,0.797,0.889,0.341,0.908,0.176,0.795,0.0366,1.98,3.75,2.67,2.4,0.352,-0.193,-0.223,0.916,0.833,0.904,0.162,0.81,1.24
CCTTACGGGTCACTCCAAGTTATAGCATCGGAGT,4.3,4.77,0.264,2.99,0.193,4.54,3.18,3.68,1.12,2.66,3.33,3.23,0.816,0.0314,3.25,2.57,0.296,3.32,1.47,3.56
TCTCGGAGGATACGAAAGGTCAGAGCTCGACATC,2.69,4.17,2.95,3.22,-0.148,3.68,1.75,3.37,2.63,3.04,1.32,1.03,-1.04,-0.436,2.71,3.67,0.308,4.51,0.99,3.69
